Active and inactive are the calls of the source. The calls were made as follows: active = hit-call score of the fitted dose curve at least 0.9, where 1 is the maximum; inactive = score below 0.9.

The text below walks through data of PubChem BioAssay (EPA / NIEHS).

Holding throughout (conditions): mRNA level, 48 h; actives raise or lower the signal
Read-out in one test: BCL2L11 (gene 10018)
The test can be described thus: LTEA_HepaRG_BCL2L11: Life Technologies and Expression Analysis (LTEA) Assay for Bcl-2 (BCL2L11) gene using HepaRG (AID 2283473). An outline of the steps: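 Cells were plated, cultured 48 h, switched to serum-free induction medium, then dosed in duplicate for 48 h at eight half-log concentrations up to 100 uM. Lysates underwent RNA isolation and TaqMan qRT-PCR; gain or loss versus DMSO was fitted.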

Read-out in test [1]: Apolipoprotein A-V (APOA5) gene, APOA5 (gene 116519)
The test is described as follows: LTEA_HepaRG_APOA5: Life Technologies and Expression Analysis (LTEA) Assay for Apolipoprotein A-V (APOA5) gene using HepaRG (AID 2283474). Summed up: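 Human liver HepaRG cells are treated 48 h with test chemicals (100 uM top, half-log dilutions, 0.5% DMSO). APOA5 mRNA induction or loss is measured by qRT-PCR relative to vehicle.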

Read-out in test [2]: Apoptosis regulator Bcl-2 (Homo sapiens) (UniProt P10415)
The test can be described thus: LTEA_HepaRG_BCL2: Life Technologies and Expression Analysis (LTEA) Assay for Bcl-2 gene using HepaRG (AID 2283475). An outline of the steps: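 Differentiated HepaRG cells in serum-free induction medium were exposed for 48 h to eight half-log concentrations up to 100 uM in 0.5% DMSO, in duplicate. BCL2 mRNA was quantified by TaqMan qRT-PCR normalised to ACTB, GAPDH and POLR2A, with bidirectional fitting versus DMSO.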

Read-out in test [3]: Bcl-2 (BID) gene, BID (gene 637)
The test can be described thus: LTEA_HepaRG_BID: Life Technologies and Expression Analysis (LTEA) Assay for Bcl-2 (BID) gene using HepaRG (AID 2283476). Summed up:
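Differentiated HepaRG cells in serum-free induction medium were exposed in duplicate for 48 h to eight half-log concentrations up to 100 uM in 0.5% DMSO. BID mRNA was quantified by qRT-PCR, normalized to ACTB, GAPDH and POLR2A.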

Read-out in the next test: Caspase-3 (Homo sapiens) (UniProt P42574)
The test can be described thus: LTEA_HepaRG_CASP3: Life Technologies and Expression Analysis (LTEA) Assay for cysteine-aspartic acid protease (CASP3) using HepaRG (AID 2283477). An outline of the steps: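 In HepaRG liver cells dosed for 48 h at up to 100 uM (eight-point, duplicate), CASP3 expression changes are scored by qRT-PCR. Activity is fitted in both directions with 0.5% DMSO as baseline.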

Read-out in test [4]: Cytochrome P450 (CYP24A1), CYP24A1 (gene 1591)
The test is described as follows: LTEA_HepaRG_CYP24A1: Life Technologies and Expression Analysis (LTEA) Assay for Cytochrome P450 (CYP24A1) using HepaRG (AID 2283478). An outline of the steps: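 Human liver HepaRG cultures receive each chemical for 48 h across an eight-point half-log series topping at 100 uM in 0.5% DMSO. Induction or suppression of CYP24A1 mRNA is scored relative to vehicle after housekeeping-gene normalization.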

Read-out in test [5]: Cytochrome P450 (CYP1A2), CYP1A2 (gene 1544)
The test can be described thus: LTEA_HepaRG_CYP1A2: Life Technologies and Expression Analysis (LTEA) Assay for Cytochrome P450 (CYP1A2) using HepaRG (AID 2283479). An outline of the steps: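 Assesses CYP1A2 mRNA in human HepaRG liver cells after 48 h chemical exposure at up to 100 uM. Values come from qRT-PCR with bidirectional curve fitting relative to DMSO.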

Read-out in test [6]: cysteine-aspartic acid protease (CASP8), CASP8 (gene 841)
The test can be described thus: LTEA_HepaRG_CASP8: Life Technologies and Expression Analysis (LTEA) Assay for cysteine-aspartic acid protease (CASP8) using HepaRG (AID 2283480). Summed up: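 HepaRG, 48 h exposure, duplicate wells; 8 conc, half-log from 100 uM, 0.5% DMSO. Serum-free induction medium. CASP8 mRNA by TaqMan qRT-PCR, norm. ACTB/GAPDH/POLR2A; gain/loss fitted vs DMSO.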

Read-out in test [7]: Cytochrome P450 (CYP2B6), CYP2B6 (gene 1555)
The test can be described thus: LTEA_HepaRG_CYP2B6: Life Technologies and Expression Analysis (LTEA) Assay for Cytochrome P450 (CYP2B6) using HepaRG (AID 2283481). Summed up: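 Using 48 h treatment of HepaRG cells in serum-free induction medium, concentrations spanned half-log steps from 100 uM in 0.5% DMSO vehicle. CYP2B6 mRNA induction or loss is scored by qRT-PCR against DMSO.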

Read-out in test [8]: Cytochrome P450 2C19 (Homo sapiens) (UniProt P33261)
The test can be described thus: LTEA_HepaRG_CYP2C19: Life Technologies and Expression Analysis (LTEA) Assay for CYP2C19 using HepaRG (AID 2283482). An outline of the steps: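 Human HepaRG liver cells received test chemicals for 48 h (highest 100 uM, half-log dilutions in 0.5% DMSO). CYP2C19 mRNA induction or loss is read by multiplexed qRT-PCR and fitted in both directions versus vehicle.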

Read-out in the next test: CYP2C8 (gene 1558)
The test can be described thus: LTEA_HepaRG_CYP2C8: Life Technologies and Expression Analysis (LTEA) Assay for CYP2C8 using HepaRG (AID 2283483). Summed up: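 CYP2C8 mRNA induction or loss, by qRT-PCR normalized to ACTB/GAPDH/POLR2A, is read in HepaRG cells after 48 h treatment. Concentrations run from 100 uM down in half-log dilutions, with 0.5% DMSO as vehicle and baseline.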

Read-out in the next test: CYP2C9 (gene 1559)
The test can be described thus: LTEA_HepaRG_CYP2C9: Life Technologies and Expression Analysis (LTEA) Assay for CYP2C9 using HepaRG (AID 2283484). An outline of the steps: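 Cells plated 48 h, switched to serum-free induction medium, then treated in duplicate for 48 h at eight concentrations (max 100 uM, 0.5% DMSO). RNA then analysed by qRT-PCR for CYP2C9; curves fitted in both directions relative to DMSO.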

Read-out in the next test: CYP2E1 (gene 1571)
The test can be described thus: LTEA_HepaRG_CYP2E1: Life Technologies and Expression Analysis (LTEA) Assay for CYP2E1 using HepaRG (AID 2283485). Summed up:
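HepaRG cells in serum-free induction medium exposed 48 h to test chemicals, 8 half-log concentrations up to 100 uM in 0.5% DMSO, duplicate. CYP2E1 mRNA by qRT-PCR, normalized to ACTB, GAPDH, POLR2A; bidirectional fit versus DMSO.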

Read-out in the next test: CYP4A11 (gene 1579)
The test is described as follows: LTEA_HepaRG_CYP4A11: Life Technologies and Expression Analysis (LTEA) Assay for CYP4A11 using HepaRG (AID 2283486). Summed up:
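Readout is CYP4A11 mRNA induction or suppression (qRT-PCR, ACTB/GAPDH/POLR2A normalization) in human HepaRG cells after 48 h chemical treatment, concentrations to 100 uM in 0.5% DMSO, fitted bidirectionally against vehicle.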

Read-out in test [9]: Cytochrome P450 3A4 (Homo sapiens) (UniProt P08684)
The test is described as follows: LTEA_HepaRG_CYP3A4: Life Technologies and Expression Analysis (LTEA) Assay for CYP3A4 using HepaRG (AID 2283487). Summed up:
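Differentiated HepaRG cells in serum-free induction medium exposed in duplicate for 48 h to 8 half-log concentrations up to 100 uM in 0.5% DMSO. CYP3A4 mRNA measured by qRT-PCR normalized to ACTB, GAPDH and POLR2A; bidirectional fit versus DMSO.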

Read-out in test [10]: DNA damage-inducible transcript 3 (DDIT3), DDIT3 (gene 1649)
The test is described as follows: LTEA_HepaRG_DDIT3: Life Technologies and Expression Analysis (LTEA) Assay for DNA damage-inducible transcript 3 (DDIT3) using HepaRG (AID 2283488). An outline of the steps: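 Differentiated human HepaRG cells in serum-free induction medium were exposed in duplicate for 48 h to 8 concentrations (top 100 uM, half-log steps, 0.5% DMSO). DDIT3 mRNA measured by TaqMan qRT-PCR, normalized to ACTB/GAPDH/POLR2A; bidirectional fit versus DMSO.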

Read-out in test [11]: Pro-epidermal growth factor (Homo sapiens) (UniProt P01133)
The test is described as follows: LTEA_HepaRG_EGF: Life Technologies and Expression Analysis (LTEA) Assay for Epidermal growth factor (EGF) using HepaRG (AID 2283489). An outline of the steps: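 EGF expression changes in human HepaRG cells are scored by bidirectional fitting relative to 0.5% DMSO controls. Chemicals are tested at eight half-log concentrations up to 100 uM for 48 h in serum-free induction medium.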

Read-out in test [12]: Early growth response protein 1 (EGR1) transcription factor, EGR1 (gene 1958)
The test is described as follows: LTEA_HepaRG_EGR1: Life Technologies and Expression Analysis (LTEA) Assay for Early growth response protein 1 (EGR1) transcription factor using HepaRG (AID 2283490). Summed up: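 Read-out is EGR1 mRNA level by qRT-PCR, normalized to three housekeeping genes and analysed for gain or loss of signal against 0.5% DMSO. Source cells: human HepaRG, treated 48 h at up to 100 uM in half-log dilutions.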

Read-out in test [13]: Ezrin (EZR), EZR (gene 7430)
The test can be described thus: LTEA_HepaRG_EZR: Life Technologies and Expression Analysis (LTEA) Assay for Ezrin (EZR) using HepaRG (AID 2283491). An outline of the steps: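 Differentiated human HepaRG cells, 48 h after plating, were exposed in serum-free induction medium for 48 hours to eight half-log concentrations up to 100 uM in 0.5% DMSO. EZR mRNA was measured by TaqMan qRT-PCR, normalized to ACTB, GAPDH and POLR2A, and fitted bidirectionally against DMSO.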

Read-out in test [14]: Cytochrome P450 3A7 (Homo sapiens) (UniProt P24462)
The test is described as follows: LTEA_HepaRG_CYP3A7: Life Technologies and Expression Analysis (LTEA) Assay for CYP3A7 using HepaRG (AID 2283492). An outline of the steps:
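Cells were thawed, plated, cultured 48 h, then treated for a further 48 h with chemicals (eight-point half-log series from 100 uM, 0.5% DMSO). RNA was isolated and CYP3A7 expression quantified by qRT-PCR normalised to ACTB, GAPDH and POLR2A.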

Caspase-3 (Homo sapiens), sequence (P42574 whole entry, looked up): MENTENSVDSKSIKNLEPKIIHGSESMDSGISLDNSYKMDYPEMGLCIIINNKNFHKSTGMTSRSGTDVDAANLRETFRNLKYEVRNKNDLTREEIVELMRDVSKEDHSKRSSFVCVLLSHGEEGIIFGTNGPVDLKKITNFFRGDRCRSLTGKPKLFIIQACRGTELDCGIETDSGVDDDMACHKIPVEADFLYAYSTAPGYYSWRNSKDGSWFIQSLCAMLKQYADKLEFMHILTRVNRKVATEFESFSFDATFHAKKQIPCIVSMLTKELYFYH
Cytochrome P450 3A4 (Homo sapiens), sequence (P08684 whole entry, looked up): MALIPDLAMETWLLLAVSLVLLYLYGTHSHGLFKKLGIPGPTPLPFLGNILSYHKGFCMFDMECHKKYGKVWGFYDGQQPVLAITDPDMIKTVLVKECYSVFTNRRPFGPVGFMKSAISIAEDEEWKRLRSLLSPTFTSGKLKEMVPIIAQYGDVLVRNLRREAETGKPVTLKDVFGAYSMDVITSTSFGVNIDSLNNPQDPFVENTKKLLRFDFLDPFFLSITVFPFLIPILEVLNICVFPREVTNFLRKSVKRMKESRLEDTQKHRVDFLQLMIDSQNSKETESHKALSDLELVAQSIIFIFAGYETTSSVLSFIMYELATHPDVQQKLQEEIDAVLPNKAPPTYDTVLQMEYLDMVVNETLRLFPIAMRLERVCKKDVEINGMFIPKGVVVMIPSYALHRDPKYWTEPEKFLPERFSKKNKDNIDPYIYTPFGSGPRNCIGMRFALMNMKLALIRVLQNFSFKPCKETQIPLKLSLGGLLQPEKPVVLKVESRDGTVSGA
Cytochrome P450 3A7 (Homo sapiens), sequence (P24462 whole entry, looked up): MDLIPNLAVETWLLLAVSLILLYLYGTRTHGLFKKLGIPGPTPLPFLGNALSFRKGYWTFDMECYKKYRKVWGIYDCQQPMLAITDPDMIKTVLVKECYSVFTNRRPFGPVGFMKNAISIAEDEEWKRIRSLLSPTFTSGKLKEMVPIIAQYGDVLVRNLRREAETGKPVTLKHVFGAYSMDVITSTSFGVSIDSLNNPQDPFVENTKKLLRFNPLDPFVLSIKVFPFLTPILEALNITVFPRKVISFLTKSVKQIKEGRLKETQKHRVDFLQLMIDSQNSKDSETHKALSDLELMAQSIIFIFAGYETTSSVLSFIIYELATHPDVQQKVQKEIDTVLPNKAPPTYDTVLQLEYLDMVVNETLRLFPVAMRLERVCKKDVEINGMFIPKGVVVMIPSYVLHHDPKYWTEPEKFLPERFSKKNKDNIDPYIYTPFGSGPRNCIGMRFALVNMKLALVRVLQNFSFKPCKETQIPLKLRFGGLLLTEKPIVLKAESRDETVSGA
Cytochrome P450 2C19 (Homo sapiens), sequence (P33261 whole entry, looked up): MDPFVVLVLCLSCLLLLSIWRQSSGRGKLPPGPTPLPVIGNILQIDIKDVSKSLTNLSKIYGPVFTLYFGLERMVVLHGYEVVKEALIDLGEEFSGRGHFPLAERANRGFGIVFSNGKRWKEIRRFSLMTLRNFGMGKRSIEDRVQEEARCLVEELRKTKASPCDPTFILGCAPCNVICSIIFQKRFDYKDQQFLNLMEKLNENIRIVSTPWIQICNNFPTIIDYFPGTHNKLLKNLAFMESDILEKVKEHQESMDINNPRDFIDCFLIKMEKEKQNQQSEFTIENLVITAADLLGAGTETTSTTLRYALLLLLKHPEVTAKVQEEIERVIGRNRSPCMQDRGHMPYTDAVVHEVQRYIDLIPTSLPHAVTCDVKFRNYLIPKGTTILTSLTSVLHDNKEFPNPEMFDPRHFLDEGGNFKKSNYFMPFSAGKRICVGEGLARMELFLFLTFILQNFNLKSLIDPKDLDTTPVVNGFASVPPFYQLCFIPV
Apoptosis regulator Bcl-2 (Homo sapiens), sequence (P10415 whole entry, looked up): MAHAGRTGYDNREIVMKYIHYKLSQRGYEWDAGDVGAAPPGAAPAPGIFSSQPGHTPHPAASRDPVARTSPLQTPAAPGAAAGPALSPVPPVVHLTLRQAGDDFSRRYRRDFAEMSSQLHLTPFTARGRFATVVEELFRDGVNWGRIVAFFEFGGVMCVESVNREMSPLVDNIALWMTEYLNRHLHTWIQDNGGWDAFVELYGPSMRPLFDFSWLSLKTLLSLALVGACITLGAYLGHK

What is called AC50 is the midpoint of the concentration-response curve, whichever way the signal moves. As for `O=C(NS(=O)(=O)/C=C/c1ccccc1)c1ccc(F)cc1Cl`, the molecule was classed as inactive (with BCL2L11 (gene 10018); in test [1]; in test [2]; in test [3]; with Caspase-3 (Homo sapiens); in [4]). Besides, the call (in test [5]; in test [6]; with CYP2C8 (gene 1558); with CYP2C9 (gene 1559); with CYP4A11 (gene 1579); in test [10]) was inactive. Further, the result in test [11], in [12] and in test [13] was inactive. For the same molecule, the AC50 in test [7] was 0.459 µM (active); in test [8] it was 2.51 µM (active); with CYP2E1 (gene 1571), 22.3 µM (active); in test [9] it was 11.3 µM (active); in test [14] it was 28.7 µM (active).
With `O=c1n(CC2CO2)c(=O)n(CC2CO2)c(=O)n1CC1CO1` (stereo not given), the outcome (in the test with BCL2L11 (gene 10018); in test [1]; in test [2]; in test [3]; with Caspase-3 (Homo sapiens); in [4]) was inactive. The outcome (in [5]; in test [6]; in [7]; in [8]; with CYP2C8 (gene 1558); with CYP2C9 (gene 1559)) was inactive. Moreover, the result (in the test with CYP2E1 (gene 1571); with CYP4A11 (gene 1579); in test [10]; in test [11]; in test [12]; in [13]) was inactive. Besides, the call in test [14] was inactive. Besides, in [9], the AC50 is 78.3 µM (active).
`Fc1ccccc1[C@@H](F)COC1CCC(Nc2ncnc3[nH]ncc23)CC1` (stereo not given in full): the result (in the test with BCL2L11 (gene 10018); in test [3]; in [4]; in test [6]; in the test with CYP2C8 (gene 1558); in test [13]) was inactive. The AC50 is 50 µM (active) in [1]; 30.7 µM (active) in test [2]; 24.9 µM (active) with Caspase-3 (Homo sapiens); 29.1 µM (active) in test [5]; 30.9 µM (active) in test [7]; 67.9 µM (active) in test [8]. The AC50 with CYP2C9 (gene 1559) was 37.7 µM (active); with CYP2E1 (gene 1571) it was 12.7 µM (active); with CYP4A11 (gene 1579), 40.1 µM (active); in test [9] it was 35.6 µM (active); in [10], 28.9 µM (active); in test [11], 50 µM (active). The values for the AC50 in test [12] and in test [14] were 14.3 µM (active) and 83.1 µM (active), respectively.
